Activity calls are given as the source filed them.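 How the source made its calls, unless noted: active means inhibition at or above 50% at 10 µM; inactive means inhibition below 50%.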

Experiment [1] in a line: inhibitors of TNFa-induced NFkB p65 translocation, primary screen, imaging, HUVEC, MLSMR starter and 10KST1 sets (AID 438;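 active means inhibition above 20% together with a positive visual image hit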;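 further: compound added about 3h40 before a 20 min TNFalpha stimulation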;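 on inhibition: signal is the nuclear over cytoplasmic p65 intensity ratio per well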). Particulars: HUVEC TNFa-induced p65 nuclear translocation; cell count: measured here: nuclei count (cytotoxicity indicator), at 2.08 µM; inhibition: at 2 µM, stronger effect = higher value, 0% TNFa-plus-vehicle, 100% no-TNFa wells.
Experiment [2] can be described thus: inhibitors of mutant huntingtin aggregation, primary screen, imaging, exon1htt(103Q)mCFP cells, high-content imaging (AID 483;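 active means visual image review flags a hit and inhibition of aggregation exceeds 20%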;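 further: compound exposure lasted 3 days before fixation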;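 on nuclei count: percent of the per-plate median nuclei count of sample wells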). Particulars: exon1htt(103Q)mCFP cell line, aggregate imaging, at 2 µM; inhibition of aggregation: stronger effect = higher value; nuclei count: measured here: cell count, toxicity.
Experiment [3] can be described thus: inhibitors of E-selectin induction by TNFa, primary screen, imaging, HUVEC, immunofluorescence, MLSMR starter and 10KST1 sets (AID 487;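 active means visually confirmed hit in the image check and inhibition above 20%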;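 on inhibition: signal is fraction of cell area covered by stained E-selectin grains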;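 on nuclei count: 100% = median nuclei count of all wells on the same plate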). Particulars: HUVEC TNFalpha-induced E-selectin immunofluorescence imaging, at 2 µM; inhibition: stronger effect = higher value; nuclei count: measured here: cell number, toxicity.
Experiment [4] deals with Voltage-gated potassium channel subunit beta-2 (Rattus norvegicus) (UniProt P62483). Description: KvBeta enzyme negative modulators, primary screen, biochemical, NADPH fluorescence (AID 622;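 active means fluorescence slope higher than the sample average by over 3 SD, cut at about -0.22 in these data, passing the limit was not always enough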;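 further: slope of raw intensity against log time taken from 70 to 1610 s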). Particulars: recombinant KvBeta, 4-cyanobenzaldehyde reduction, at 10 µM, stronger effect = higher value.
Chain of Voltage-gated potassium channel subunit beta-2 (Rattus norvegicus) (P62483 whole entry, looked up): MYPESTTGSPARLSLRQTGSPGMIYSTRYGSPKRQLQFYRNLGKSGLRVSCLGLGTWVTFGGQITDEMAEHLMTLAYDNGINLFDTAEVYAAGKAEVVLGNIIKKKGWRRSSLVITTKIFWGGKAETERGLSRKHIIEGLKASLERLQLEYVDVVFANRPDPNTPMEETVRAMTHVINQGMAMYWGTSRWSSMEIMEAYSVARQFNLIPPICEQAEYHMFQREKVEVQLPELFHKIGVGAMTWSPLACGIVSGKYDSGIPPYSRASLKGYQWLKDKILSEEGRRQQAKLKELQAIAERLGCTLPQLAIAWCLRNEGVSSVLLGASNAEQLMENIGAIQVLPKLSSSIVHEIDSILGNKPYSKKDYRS
For experiment [5] the target is unchanged. Description: KvBeta positive modulators, primary screen, biochemical, NADPH fluorescence (AID 623;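 active means NADPH fluorescence slope more negative than the mean of all samples by about 3 SD, 99.7% confidence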;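 further: fluorescence intensity change per second fitted from 20 to 320 s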). Particulars: Recombinant KvBeta, NADPH fluorescence decrease slope, 10 min; at 10 µM; stronger effect = lower value.
The target in experiment [6] is Alpha-2C adrenergic receptor (Homo sapiens) (UniProt P18825). Description: modulators of alpha2C/GIRK thallium flux, primary screen, cell-based, HEK293 alpha2C/GIRK1/2 (AID 624;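 active means fluorescence slope after compound addition differing from the mean of all screened samples at 99.7% confidence, in either direction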;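 further: slope of fluorescence ratio to pre-addition baseline per second over 15 to 24 s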). Particulars: thallium flux BTC fluorescence, at 10 µM, actives lie on both sides.
Chain of Alpha-2C adrenergic receptor (Homo sapiens) (P18825 whole entry, looked up): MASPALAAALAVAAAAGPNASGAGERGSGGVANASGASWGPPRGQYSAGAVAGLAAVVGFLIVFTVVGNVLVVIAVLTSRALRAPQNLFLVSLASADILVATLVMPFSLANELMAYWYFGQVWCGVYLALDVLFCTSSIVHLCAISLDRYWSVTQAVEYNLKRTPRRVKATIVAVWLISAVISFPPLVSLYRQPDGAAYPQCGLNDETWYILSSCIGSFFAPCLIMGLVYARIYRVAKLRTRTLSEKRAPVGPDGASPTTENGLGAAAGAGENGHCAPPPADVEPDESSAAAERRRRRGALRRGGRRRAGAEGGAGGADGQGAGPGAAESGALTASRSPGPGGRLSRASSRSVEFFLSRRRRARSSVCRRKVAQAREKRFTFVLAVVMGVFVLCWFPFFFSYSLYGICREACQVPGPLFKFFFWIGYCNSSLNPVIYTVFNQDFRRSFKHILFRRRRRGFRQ
The nature of experiment [7]: inhibitors of Sendai virus-induced IRF3 signaling, primary screen, TLR/RLR signaling modifier project, cell-based, Sendai virus stimulus, luciferase, 10K MLSCN set (AID 602276).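 Further: firefly luciferase from ISG56 promoter only with Renilla not read in this screen; 0% = Sendai virus plus DMSO and 100% = medium plus DMSO without virus.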 Particulars: HEK293 RL24 IRF3 luciferase reporter, at 10 µM, stronger effect = higher value. For orientation: In a reporter assay the amount or activity of a reporter protein is the signal.
The nature of experiment [8]: inhibitors of poly I:C-induced TLR3 signaling, primary screen, cell-based, poly I:C stimulus, luciferase, 10K MLSCN set (AID 602277;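 active means inhibition of the reporter signal at or above 50%; inactive means inhibition below 50%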). Particulars: HEK293-TLR3 RL24 IRF3 luciferase reporter, at 10 µM, stronger effect = higher value.

As for `CCOC(=O)C(NCc1ccccc1OC)(NC(C)=O)C(F)(F)F` (centres undefined), in experiment [1], the cell count is 279. Also, the inhibition (usually the change of the read-out against control, counted positive when it falls) in experiment [1] is -1.5% (inactive); in experiment [3], -72.8% (inactive); in experiment [7], 5.22% (inactive); in experiment [8], 4.4% (inactive). Further, the inhibition of aggregation in experiment [2] was 14.4% (inactive). Besides, the nuclei count in experiment [2] is 97.8%; in experiment [3], 125%. Moreover, the fluorescence slope in experiment [4] is -0.616 (inactive). For the same molecule, the NADPH fluorescence slope in experiment [5] was -5.3e-06 (inactive). Further, the slope in experiment [6] is 0.00702 (inactive).
Consider `CCS(=O)(=O)c1nc2ccccc2n1Cc1ccccc1Cl`, for which the cell count in experiment [1] is 689. The inhibition in experiment [1] was -1.1% (inactive); in experiment [3], -31.4% (inactive); in experiment [7] it was -0.827% (inactive); in experiment [8], 18.9% (inactive). Moreover, in experiment [2], the inhibition of aggregation was -10.2% (inactive). Also, the nuclei count in experiment [2] was found to be 115%; in experiment [3] it was 109%. In addition, the fluorescence slope in experiment [4] is -0.542 (inactive). The NADPH fluorescence slope in experiment [5] is -5.8e-06 (inactive). Besides, the slope in experiment [6] was 0.0072 (inactive).
As for `CCOc1cc(C(=O)N2CCN=C2SC)cc(OCC)c1OCC`, the cell count in experiment [1] was 227. The inhibition in experiment [1] was -4.9% (inactive); in experiment [3], -24.8% (inactive); in experiment [7], 15.5% (inactive); in experiment [8], 24.3% (inactive). For the same molecule, the inhibition of aggregation in experiment [2] is -39.5% (inactive). Further, the nuclei count in experiment [2] worked out at 109%; in experiment [3] it was 108%. The fluorescence slope in experiment [4] is -0.595 (inactive). In addition, the NADPH fluorescence slope in experiment [5] was 4.6e-06 (inactive). Also, in experiment [6], the slope was 0.00661 (inactive).
As for `COc1cc(SC)ccc1C(=O)Nc1ccon1`, in experiment [1], the cell count stood at 461. The inhibition was -10.3% (inactive) in experiment [1], 20.1% (inactive) in experiment [3], -57.7% (inactive) in experiment [7] and -144% (inactive) in experiment [8]. The inhibition of aggregation in experiment [2] is -0.3% (inactive). In addition, the nuclei count came out at 93% in experiment [2] and 91.2% in experiment [3]. Besides, in experiment [4], the fluorescence slope is -0.608 (inactive). Moreover, in experiment [5], the NADPH fluorescence slope is 2.8e-05 (inactive). For the same molecule, the slope in experiment [6] was 0.00729 (inactive).
On to `CC1CCN(CCc2nc3cc(NS(=O)(=O)c4ccc(F)cc4)ccc3n2C)CC1`, for which the cell count in experiment [1] is 392. Further, the inhibition is 6.1% (inactive) in experiment [1], -31.1% (inactive) in experiment [3], 5.27% (inactive) in experiment [7] and 16% (inactive) in experiment [8]. Moreover, in experiment [2], the inhibition of aggregation is 13.2% (inactive). Besides, the nuclei count is 97.6% in experiment [2] and 106% in experiment [3]. For the same molecule, the fluorescence slope in experiment [4] was -0.5 (inactive). The NADPH fluorescence slope in experiment [5] was -3.1e-05 (inactive). The slope in experiment [6] is 0.00517 (inactive).
With `Cc1ccc(NC(=O)c2ccco2)cc1NC(=O)CSc1nnc(-c2cccs2)n1C`, in experiment [1], the cell count amounted to 379. Also, the inhibition in experiment [1] was -5.5% (inactive); in experiment [3] it was 24.1% (inactive); in experiment [7] it was 10.8% (inactive); in experiment [8], 14.1% (inactive). For the same molecule, the inhibition of aggregation in experiment [2] is 16.8% (inactive). Also, the nuclei count amounted to 89.1% in experiment [2] and 98.1% in experiment [3]. Besides, the fluorescence slope in experiment [4] is -0.394 (inactive). For the same molecule, in experiment [5], the NADPH fluorescence slope is -5.8e-05 (inactive). Also, the slope in experiment [6] is 0.00449 (inactive).
In the case of `COc1ccccc1N(CC(=O)NCc1ccccn1)S(C)(=O)=O`, the cell count in experiment [1] came out at 355. Also, the inhibition in experiment [1] is -7.9% (inactive); in experiment [3], 29.3% (inactive); in experiment [7] it was 7.95% (inactive); in experiment [8] it was 32.3% (inactive). For the same molecule, in experiment [2], the inhibition of aggregation is 26.7% (inactive). In addition, the nuclei count was determined as 83.6% in experiment [2] and 75.4% in experiment [3]. For the same molecule, the fluorescence slope in experiment [4] is -0.422 (inactive). The NADPH fluorescence slope in experiment [5] is -4.6e-05 (inactive). Besides, the slope in experiment [6] is 0.00261 (inactive).
For `CC(=O)c1c(C)[nH]c(C(=O)N2CCN(C(=O)c3ccco3)CC2)c1C`, in experiment [1], the cell count was 233. In addition, the inhibition in experiment [1] was -19.9% (inactive); in experiment [3], -98.1% (inactive); in experiment [7], -22.5% (inactive); in experiment [8], 10.9% (inactive). Also, the inhibition of aggregation in experiment [2] is 9.5% (inactive). Besides, the nuclei count in experiment [2] is 94.7%; in experiment [3] it was 120%. Moreover, the fluorescence slope in experiment [4] is -0.537 (inactive). Also, the NADPH fluorescence slope in experiment [5] was 9e-06 (inactive). The slope in experiment [6] is 0.00697 (inactive).
For `Cc1nc2c(C(=O)O)cnn2c(C)c1Cc1ccccc1F`, the cell count in experiment [1] turned out to be 606. Besides, the inhibition is -12.2% (inactive) in experiment [1], -44.9% (inactive) in experiment [3], -2.88% (inactive) in experiment [7] and -3.96% (inactive) in experiment [8]. Further, in experiment [2], the inhibition of aggregation was 11.2% (inactive). The figures for the nuclei count in experiment [2] and in experiment [3] were 77.3% and 105%, respectively. For the same molecule, the fluorescence slope in experiment [4] was -0.406 (inactive). Moreover, in experiment [5], the NADPH fluorescence slope was 4.6e-06 (inactive). In addition, in experiment [6], the slope is 0.00393 (inactive).

These data come from PubChem BioAssay.
